# According to PubChem BioAssay (Tox21):
# Records with an inconclusive call do not appear. Where a call stands in place of a potency, no number is given. Activity calls are given as the source filed them. Calls follow the shape of the dose curve; as a rule, active = well fitted cell-killing curve with a large enough effect in the repeat runs; inconclusive = weak or mixed curves, or effect the other way; inactive = no such curve, though single readings can be large or run the other way.
# Test: qHTS assay to identify small molecule antagonists of the thyroid receptor (TR) signaling pathway - cell viability counter screen (AID 743064); also: nearly all actives have a fitted effect of over 50% in size
# Conditions: GH3.TRE-Luc viability, CellTiter-Fluor, 24 h; series mostly up to 70.3 µM
# Excerpt: National Center for Advancing Translational Sciences [NCATS]
# NIH Chemical Genomics Center [NCGC]
# U.S. Environmental Protection Agency [EPA]
# National Institutes of Environmental Health Sciences [NIEHS]
# National Toxicology Program [NTP]
# U.S. Food and Drug Administration [FDA]
# Thyroid receptor (TR), a nuclear hormone receptor, plays an important role in development, proliferation, differentiation, metabolism, brain function, and cardiovascular system. […] To profile the Tox21 10K compound library in TR signaling, a cell-based GH3-TRE-Luc assay (GH3.TRE-Luc cell line, developed by the laboratory of Dr. Albertinka J. Murk, Wageningen University) was used to measure the inhibition of TR. GH3 (rat pituitary tumor) cells stably expressing a TR activity sensor consisting of two TR response elements and a luciferase reporter gene. The cytotoxicity of the Tox21 compound library against the GH3.TRE-Luc cell line was tested in parallel by measuring the cell viability using CellTiter-Fluor assay (Promega, Madison, WI) in the same wells.
# Tox21 Assay Protocol Summary:
# GH3.TRE-Luc cells were dispensed at 1500 cells/4 uL/well into 1536-well white solid bottom plates using a Multidrop Combi dispenser (Thermo Fisher Scientific Inc., Waltham, MA). After the assay plates were incubated at 37 C for 4 hours, 23 nL of library compound or DMSO controls was transferred to the assay plates by a pintool station (Kalypsys, San Diego, CA), followed by addition of 1 ul of T3 (1 nM, final concentration in the wells) to stimulate TR transactivation. The assay plates were incubated at 37 C for 23.5 h, and then 1 uL of CellTiter-Fluor reagent (Promega, Madision, WI) of measuring cytotoxicity was added to each well using a Bioraptr Flying Reagent Dispenser (FRD) workstation (Beckman Coulter, Indianapolis, IN, USA). The plates were incubated at 37C and 5% CO2 for additional 30 min, and fluorescence intensity was measured by a ViewLux plate reader (PerkinElmer, Shelton, CT).
# Potency is read from the fitted curve at half-maximal effect.
row,SMILES,Potency
1,CCCCCCCC(=O)OCCCCCC,inactive
2,COc1ccc2nc(S(=O)Cc3ncc(C)c(OC)c3C)[nH]c2c1 (stereo not given),inactive
3,CCCCC(CC)COS(=O)(=O)O (stereo not given),inactive
4,CC(C)COC(=O)c1ccc(O)cc1,inactive
5,Cc1ccc2c(c1)CCCN2,inactive
6,Cc1cccc2sc(N)nc12,inactive
7,O=C(O)c1cc(Cl)cc(Cl)c1O,inactive
8,ClC1=C(Cl)C1(Cl)Cl,inactive
9,NC(=O)CCCCC(N)=O,inactive
10,C=C(C)c1ccccc1,inactive
11,CCOC(=O)C(C)O (stereo not given),inactive
12,CC(C)C1CCC(C(=O)N[C@H](Cc2ccccc2)C(=O)O)CC1 (stereo not given in full),inactive
13,CC(=O)C(C)=O,inactive
14,CCN(CC)c1cccc(O)c1,inactive
15,c1ccc(CCCc2ccncc2)cc1,inactive
16,CC1CCC(C(C)CS)CC1S (stereo not given),inactive
17,O=C(O)/C=C/c1ccc(O)c(O)c1,inactive
18,O=C(Nc1ccc(C(=O)O)c(O)c1)c1ccccc1,inactive
19,COc1cc(NC(C)CCCN)c2ncccc2c1 (stereo not given),11.4 µM (active)
20,O=[N+]([O-])C1(Br)COCOC1,17.2 µM (active)

row,SMILES,Potency
1,C1=CCC2CC=CC2C1 (stereo not given),inactive
2,C=C(C)C(=O)OCCC(F)(F)C(F)(F)C(F)(F)C(F)(F)C(F)(F)C(F)(F)F,inactive
3,CCN(Cc1cccc(S(=O)(=O)O)c1)c1ccc(C(=C2C=CC(=[N+](CC)Cc3cccc(S(=O)(=O)O)c3)C=C2)c2ccc(O)cc2S(=O)(=O)[O-])cc1,37.1 µM (active)
4,C[C@@H]1C[C@H]2[C@@H]3CCC4=CC(=O)C=C[C@]4(C)[C@@]3(F)[C@@H](O)C[C@]2(C)[C@@]1(O)C(=O)COP(=O)(O)O,inactive
5,O=C(C(=O)c1ccco1)c1ccco1,inactive
6,CC(C)OC(=O)c1ccccc1C(=O)OC(C)C,inactive
7,O[C@@H](CNC[C@H](O)[C@H]1CCc2cc(F)ccc2O1)[C@@H]1CCc2cc(F)ccc2O1,10.6 µM (active)
8,C=CCOC(=O)COCCC(C)C,inactive
9,O=C1CC[C@@H](C(=O)O)N1,inactive
10,COC(=O)CC(C(C)=O)C(=O)OC (stereo not given),inactive
11,CC1=CC[C@@]23C[C@@H]1C(C)(C)[C@@H]2CC[C@H]3C,inactive
12,CC(CCc1ccc(O)cc1)NCCc1ccc(O)c(O)c1 (stereo not given),inactive
13,Nc1cccc2c(N)cccc12,inactive
14,C=CC(=O)O,inactive
15,O=C1OC(=O)c2c(Br)c(Br)c(Br)c(Br)c21,inactive
16,CC(C)CC(O)CC(C)C,inactive
17,CCCCCCCCCCCCCOC(=O)CCSCCC(=O)OCCCCCCCCCCCCC,inactive
18,C=CC(=O)NC(C)C,inactive
19,FC(F)(F)C(F)(F)C(F)(F)C(F)(F)CCI,inactive
20,O=c1[nH][nH]c(=O)c2cc([N+](=O)[O-])ccc12,inactive
